# Reference: the supplement of paper PMC11417369
# ± gives the standard deviation of the averaged measurements. Over roughly 25,000 sequences, “ln(normalized median fluorescence intensity)” has its median near 7.9; the highest 2% begin near 11. The full list was thinned out, with the highest values kept by preference.
# Tested on: PfAP2-I AP2 domain 3 (GST-tagged)
# Assay: gcPBM binding intensity (ln(normalized median fluorescence intensity)); higher = stronger DNA binding
# Procedure, shortened: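 The highest Masliner-normalised natural-log median intensity across replicate spots of either probe orientation is reported as binding intensity. GST-tagged P. falciparum DNA-binding domains expressed in E. coli were applied for 1 h to an Agilent 4 × 180k array of primer-extended double-stranded 36-bp intergenic genomic probes plus negative controls, and bound protein was detected with Alexa488 anti-GST antibody and scanned at 488 nm.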
row,Sequence,gcPBM binding intensity (ln)
1,AATATATAAATTAATACATGCACATATAGAAAGGGA [TGCATGCA_site472],8.7 ± 0.52
2,AAAATATAATATATTGCACACAAAAAGTGAATTATT [CACACA_site8489],10 ± 0.62
3,TAAATTTATATATAGGTGCGCAATTTGATAATAGTT [GTGCAC_site9783],9.82 ± 0.19
4,TTTATACATACATTCGTGCACATACGTATAACATAT,11.2 ± 0.19
5,TTATGGTGCAACATTATGCACACCGTTAAATAACTA [CACACA_site3846],11.1 ± 0.52
6,TTGTTAATAAAAATATTGGAAAGTTTATAAAATTTT [CACACA_negctrl_site1487],7.53 ± 0.52
7,TGTATATATTTGTGCACACCAAAGTTTGATTTTATT [CACACA_site1860],10.9 ± 0.099
8,CATTATTATGATAGTTGTACAATTTTTATAAAAAAT [XGTACX_site4411],7.93 ± 0.35
9,TCATTTTAATTAAAAGTGCAAAAAATAATATAACTA [GTGCAC_site9968],9.9 ± 0.18
10,TGTGCATAAATTTATGCACACATAAAAAAAAAAAAA [CACACA_site8954],11.5 ± 0.93
11,TATATATATATAATTGTGCACATAATTTTAAACCAA,11.1 ± 0.13
12,GCTTATATTAATAAGGTGCTTTTTATTTCGTGTGTA [GTGCAC_site9649],9.06 ± 0.15
13,AGTTGCATACATTGAAGTACAGAACATTTATATATA [XGTACX_site240],7.86 ± 0.44
14,ATATATTTTTATATAGTGCAAGTAATAAAAAGGAAT,10.04 ± 0.099
15,GTCAACTTGTGATAAGTGCATATATATAATAAAATG,9.875 ± 0.078
16,ACATATTTTTAATACACACTCAAAAAAGTACTTAAC [CACACA_site3014],8.2 ± 0.28
17,ATATGCACTCATTGTGCACACGCATATTACGAAAAG [CACACA_site2637],11 ± 0.35
18,CTATTTTAATATTTTACACACCATGTAAAATATATA [CACACA_site5732],7.97 ± 0.28
19,ACAAAAAAATAAGGTGCACACAAAAAAAAAAAAAAA [CACACA_site8171],10.7 ± 0.76
20,TATAGTTTTGAAAACAAACACACAAAAAAAAAAAAA [CACACA_site1691],8.07 ± 0.7
21,AATACATATTCAAAGGTGCAAAATAAAAATATACAT [GTGCAC_site9743],11.2 ± 0.44
22,TTATTTTTGTTTTGAAGTACAAAAAAATATATTCTT [XGTACX_site6416],7.63 ± 0.34
23,TATACGTATTACAGAGTGCAATAAACAGTATATATT,10.9 ± 0.66

row,Sequence,gcPBM binding intensity (ln)
1,TATATTCAAAATGGTACACACAATATTTAATTGTGC [CACACA_site2631],7.68 ± 0.34
2,AATTAAATTACTTATACACACATAAAATGTCTGTAT [CACACA_site997],7.76 ± 0.34
3,TTTTGTTTCTATATAAGATGGAAATATAAACTTGTA [CACACA_negctrl_site82],7.64 ± 0.47
4,GTATTTAGATGATTAACACACATATGTGTATTAATA [CACACA_site6733],7.92 ± 0.41
5,AAAGAAATTATTTGTTGTACATATGTTATTTTTTTT [XGTACX_site7570],7.75 ± 0.25
6,AATAAATTAGAAGGATGTACTTTGTTTAATATAGAG [XGTACX_site1943],7.83 ± 0.37
7,GTGAAATATGCAAACACACACGAGAAAAATGTATAT [CACACA_site7488],8.19 ± 0.91
8,AATATTTATATTTACACACACATAATACCTATATGT [CACACA_site6167],7.83 ± 0.42
9,TATTTCTTATTACATACACACATATACATAGATGAC [CACACA_site5729],8 ± 0.55
10,ATCGTGTTAAATGTTGTGCACATATAAATTACAAAA [GTGCAC_site9822],10.605 ± 0.007
11,ATTATTATAGATATAACACACATAATTACATACTTA [CACACA_site6837],7.97 ± 0.14
12,ATTTGATAGACACATGCACACATGCAATACTTTATT [CACACA_site5633],8.81 ± 0.77
13,ATATTTTATGTAAAGGTGCAAAACAACATTAAAAAA,10.9 ± 0.47
14,TATATTCTTTATAGGTGTACTTAATAAATAAAAAAT [XGTACX_site5378],8.11 ± 0.23
15,TTTTATTGTTTTTTTTTTTTTTCTTTTTTTTTTTTT [CACACA_negctrl_site1094],7.91 ± 0.46
16,TTTTTGTGCATTGATTGTACTTTCTAGGATTATTAA [XGTACX_site7070],10.16 ± 0.049
17,TTTATTTTCATATGAACACACATATAAATATTATAA [CACACA_site7172],7.87 ± 0.41
18,TGAAATAAATAATGCACACTCTACAGATATACGTAT [CACACA_site5270],11.1 ± 0.66
19,TTGCATATTTCTAATTGTACATTATTTTATTTTATA [XGTACX_site8451],7.75 ± 0.54
20,TAAAATAAATTGTGCACACATATTTATAAATATGAA [CACACA_site2331],11.3 ± 0.35
21,TTATATTTGATAGTTTGTACATATAATTATTATCAT [XGTACX_site5676],7.86 ± 0.42
22,ATATATATTAATTTTGTGCACAAATGGAAATGTTTG [GTGCAC_site9971],11 ± 0.2
23,TAACTTAATTTTAATGCACACAATTTATATATATAT [CACACA_site6022],11.2 ± 0.52

row,Sequence,gcPBM binding intensity (ln)
1,TATGATTAATTACCACAATTGACAAAAAAAAAAAAA [CACACA_negctrl_site336],8.13 ± 0.87
2,TATAATAATATAATGGTGCATGTATATAACCATATA,9.21 ± 0.14
3,TGTATAACCTGTGTTACACACATTAAAATTTATATA [CACACA_site4449],7.67 ± 0.46
4,ATATAATAAATGTAGGTGCATAAAAATATTTTGTTA [GTGCAC_site9780],11 ± 0.45
5,AAATATAAGAAAAAGGTGCTTTTTTTTTTTTTTTTT [GTGCAC_site9700],9.79
6,TTTTTTTTTTTTGAAACATGCATTGTTTTATTCTTA [TGCATGCA_site15],7.99 ± 0.85
7,TTTATTCAAGGAATAGTGCATAATAATAAGTATTAT,11.2 ± 0.62
8,AGATTATATAAAAAAGTGCATATTTTCATTTTTTTT [GTGCAC_site9448],9.07 ± 0.13
9,TCAACACACGTGGAATGTACTTTAGTATAAGAATTC [XGTACX_site7842],7.74 ± 0.64
10,TAGCTTATTAATATCATACACACATAGATATATTTA [CACACA_site3105],7.5 ± 0.54
11,TTTTTTTTTTTTTGTACATGCAAATATTATGAACAC [TGCATGCA_site571],8.28 ± 0.53
12,ATTTATTTTATATGTTGTACAAACATTTTAAAACAT [XGTACX_site6919],7.79 ± 0.38
13,ATTTTATATACAAAATGTACATATTTATTATATATG [XGTACX_site6732],7.74 ± 0.5
14,AGAAGAAAAGTAAAAAGTACATTATTCATGGCCTAT [XGTACX_site5601],7.46 ± 0.7
15,GACATATATATAAAATGTACATATATATTTACATAT [XGTACX_site7822],7.75 ± 0.33
16,CATATTCCCCCCCACACACACACACCCATACATACC [CACACA_site2303],11.2 ± 0.44
17,TATAAACCTTTTTGCACGCACACAAAAAAAAAATAA [CACACA_site168],9.99 ± 0.46
18,ATATTATTATAAACTTCACACATTTTATGGGTTTTT [CACACA_site4631],7.49 ± 0.61
19,GTATAGAGAAAAAACTGTACTTTATATAAATATTTA [XGTACX_site3972],7.53 ± 0.3
20,TATTAAAAGTAAAAAACACACATGGATATATACATA [CACACA_site3959],7.67 ± 0.64
21,TATAAATACATACGTACACACAAATATTAAAATATA [CACACA_site5129],7.905 ± 0.007
22,TTTTGGCTTCTAATATTATACAAAATGGTAAGGAAA [TGCATGCA_negctrl_site169],7.94 ± 0.4
23,GAATGAATGATAAATTTTTTTTTCTTTTTTTTTTTG [CACACA_negctrl_site333],7.09 ± 0.59

row,Sequence,gcPBM binding intensity (ln)
1,TGTATGTTTGGGTGCACACATAAATATTATATATAG [CACACA_site3397],10.5 ± 0.57
2,AAGAAATTTATTTATTGTACAATATATAATTTGTTT [XGTACX_site2478],7.59 ± 0.38
3,TAAAAGAAATAAGGTGCACACATATACATATATATA [CACACA_site8037],10.19 ± 0.071
4,AAAAAAAAAAAAAATTGTACATTAAATTAAAAGAAA [XGTACX_site8708],7.88 ± 0.28
5,AGGCACGTGTTATATACACACATAATCAAATAAACT [CACACA_site7852],8.11 ± 0.61
6,GGGAAAATAAATAAAGTGCAGATATTAAAAGTTGTA,8.85 ± 0.31
7,CTTTGTAGTATATTAACACACAACTGTTTATAATAT [CACACA_site6038],7.77 ± 0.54
8,GAAATGTATAAATCCATACACACATAAATTTTAATA [CACACA_site2364],7.58 ± 0.4
9,ATTAAAATTTAAAATACACACACATATATATAATAT [CACACA_site8612],7.91 ± 0.42
10,ATGTCAAATTTTTGTGCACACATATATAGTTATTAT [CACACA_site2242],10.78 ± 0.028
11,TTGTGTGAGCAAGTAGTGCATAATATAAATAAAAAA [GTGCAC_site9802],11.2 ± 0.54
12,CATATTCCCCCCCACACACACACACGCATACATACC [CACACA_site7148],10.8 ± 0.33
13,ATATTTATTTGTTAGTGTACATACATATATATATAT [XGTACX_site1347],9.47 ± 0.4
14,TTTATGCACGCGTGCACACACATATGAAAAAAGGTA [CACACA_site3315],10.9 ± 0.72
15,TATAACATTTTTTTCAAAATAGCTTTAGAAATAAAG [CACACA_negctrl_site718],7.37 ± 0.54
16,AGTATTATATTTGTATGTACGTAGTAATATATAAAA [XGTACX_site528],7.86 ± 0.6
17,AGTTATAAACATATGTGTACTTATAAAAACATATAG [XGTACX_site3268],7.87 ± 0.47
18,ACCATATAATTTTTTTGTACATAATGATTTTTTTTT [XGTACX_site1104],7.99 ± 0.45
19,TTATGTTCATTATATGCACACATATATATAAATGTA [CACACA_site8947],9.11 ± 0.071
20,TTTATAAAGGGAAAGGTGCAAAAGGTGAAAGTTTTA,10.9 ± 0.44
21,ATTTTTAATTTTTTCACACATATATTTAAAATAAAA [CACACA_site4799],7.94 ± 0.49
22,TATGTCCATATTTCCACACACATATTATTTTTATAT [CACACA_site3798],8.18 ± 0.53
